In PubChem BioAssay (NCI):
Values joined by “and” are separate entries in the source; they are usually repeats but may differ in a detail not shown here. Equal entries are not always repeated. This is part of a sample that, as a whole, favours compounds with a hit. Of some 83,000 tested, about 20% had one in any assay.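 The endpoint reported here, percent growth, reads 100 for growth as untreated, 0 for no net growth and -100 for all cells dead.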 Active and inactive are the calls of the source. Rule for the calls: active = growth percent below 10; inactive = the rest.

Assays:
Experiment in all cases: NCI-60 one-dose screen, 48 h (100 = growth as untreated, 0 = no growth, -100 = all killed)
Conditions in all cases: 10 µM unless noted
[1] = tested on: DU-145 prostate
[2] = tested on: K-562 leukemia
[3] = tested on: MALME-3M melanoma
[4] = tested on: MDA-MB-231 breast
[5] = tested on: RXF 393 renal
[6] = tested on: SF-268 CNS
[7] = tested on: SF-295 CNS
[8] = tested on: SF-539 CNS
[9] = tested on: UACC-257 melanoma
[10] = tested on: M14 melanoma

Measured: growth

COc1cc(C=C2C(=O)NC(=O)NC2=O)ccc1O
inactive: [1] 124% | [2] 109% | [3] 136% | [4] 96.5% | [5] 84.4% | [6] 106% | [7] 101% | [8] 101% | [9] 87.6% | [10] 101%

COc1ccc(CN)cc1OC
inactive: [1] 111% and 106% | [2] 131% | [3] 96.8% | [4] 109% and 107% | [5] 126% | [6] 108% and 98.9% | [7] 104% | [8] 105% and 99.3% | [9] 106% and 101% | [10] 110% and 98.7%

COc1ccc(N(CC(=O)NCCC[Te]c2ccccc2)C(=O)c2ccccc2)cc1
active: [7] -7.61%
inactive: [1] 66.6% | [2] 56.1% | [3] 129% | [4] 14.2% | [5] 133% | [6] 39.2% | [8] 31.4% | [9] 95.4% | [10] 32.1%

O=NN1CCCCC1
inactive: [1] 107% | [2] 121% | [3] 120% | [4] 95.9% | [5] 118% | [6] 96.1% | [7] 119% | [8] 91.8% | [9] 97.8% | [10] 103%

COc1cc(/C=C\[N+](=O)[O-])ccc1OCc1ccccc1
active: [2] 0.133% | [5] -86.1%
inactive: [1] 44.3% | [3] 77.9% | [4] 12.5% | [6] 19.4% | [7] 48.7% | [8] 30.8% | [9] 61.8% | [10] 15.5%

Cc1ccc(NC2=N[C@]34CC(=O)CC[C@]3(C)[C@H]3CC[C@]5(C)C(=O)CC[C@H]5[C@@H]3C[C@@H]4S2)c(C)c1
inactive: [1] 25.9% | [3] 27.3% | [4] 26.6% | [5] 28.8% | [6] 46.9% | [7] 63.8% | [9] 65.6% | [10] 37.9%
active: [2] 5.33% | [8] 8.46%

CN1CCC2(CC1)C(C#N)C(=O)NC(=O)C2C#N (stereo not given)
inactive: [1] 112% | [2] 94.5% | [3] 107% | [4] 101% | [5] 104% | [6] 107% | [7] 94.1% | [8] 94.9% | [9] 90.7% | [10] 107%

COCC1OC2OC3C(COC)OC(OC4C(COC)OC(OC5C(COC)OC(OC6C(COC)OC(OC7C(COC)OC(OC8C(COC)OC(OC1C(O)C2O)C(O)C8O)C(O)C7O)C(O)C6O)C(O)C5O)C(O)C4O)C(O)C3O (stereo not given) (tested in a mixture with another compound)
inactive: [1] 113% | [2] 99.5% | [3] 127% | [4] 115% | [5] 129% | [6] 105% | [7] 111% | [8] 111% | [9] 117% | [10] 105%

CC1(C)N=C(N)N=C(N)N1c1ccc(CCC(=O)Nc2ccc(S(=O)(=O)F)cc2)cc1
inactive: [1] 28.1% | [2] 12.9% | [3] 47% | [4] 76.4% | [5] 47.3% | [6] 25.1% | [7] 40.3% | [8] 28.7% | [9] 41.1% | [10] 35.9%

C/C(=C(\c1ccc(OCCN2CCOCC2)cc1)c1ccc(OC(=O)Cc2ccccc2)cc1)c1ccc(Cl)cc1
inactive: [1] 97.8% | [3] 104% | [4] 96.8% | [5] 89.6% | [6] 90.1% | [7] 98.9% | [8] 98.2% | [9] 87.5% | [10] 85.1%
active: [2] 7.15%

CC1(C)C2CCC1(CS(=O)(=O)O)C(=O)C2 (stereo not given)
inactive: [1] 109% and 125% | [2] 99.8% and 123% | [3] 85.1% and 105% | [4] 94.9% and 108% | [5] 137% and 123% | [6] 107% and 105% | [7] 101% and 100% | [8] 91% and 112% | [9] 99.5% and 96.6% | [10] 98% and 105%
